In experiment [1] the test system is DLD1. Nature of the experiment: cell viability (CellTiter-Glo) relative to plate median (fraction of plate median); higher = more viable cells. Conditions: 5 µM; treatment time 24 h; reporter: 7TFP. Put shortly:
(§1)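 Library compounds were added at a final concentration of 5 µM for 24 h to colorectal cancer cells stably transduced with a lentiviral TCF/Wnt firefly luciferase reporter. Reported values are firefly luciferase or CellTiterGlo luminescence, normalised per well to the plate median. Each value averages two independent replicates.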

A further experiment has as its system HCT116. The experiment is described as above. Conditions: 5 µM; treatment time 24 h; reporter: TCF4/Wnt. In outline:
as §1

In experiment [2] the test system is SW480. The description is as above. The following applies: 5 µM; treatment time 24 h; reporter: 7TFP. Put shortly: as §1
The test system of experiment [3] is DLD1. Nature of the experiment: TCF/Wnt firefly luciferase reporter signal relative to plate median (fraction of plate median); higher = higher Wnt reporter signal. The following applies: 5 µM; treatment time 24 h; reporter: 7TFP. In outline: as §1
On the technique in general: A reporter such as luciferase makes a cellular process visible.

Experiment [4] relates to SW480. The description is as above. Conditions: 5 µM; treatment time 24 h; reporter: 7TFP. Put shortly: as §1

± gives the standard deviation of the averaged measurements.

In the case of `NC(=O)c1cc[n+](CC2=C(C(=O)O)N3C(=O)[C@@H](NC(=O)[C@@H](c4ccccc4)S(=O)(=O)[O-])[C@H]3SC2)cc1`, the cell viability in the experiment with DLD1 [1] was 1.01 ± 0.055; in the experiment with HCT116, 0.983 ± 0.067; in the experiment on SW480 [2] it was 1.07 ± 0.085. For the same compound, the “TCF/Wnt firefly luciferase reporter signal” value was 0.967 ± 0.17 in the experiment with DLD1 [3] and 0.9605 ± 0.0078 with SW480 [4].
Regarding `CC(C)[C@H](NC(=O)[C@@H]1CCCN1)C(=O)N1CCNC(=O)C1=O` [Prolyl-valyl-diketopiperazine], the cell viability in the experiment with DLD1 [1] came out at 1.04 ± 0.12; with HCT116 it was 1.14 ± 0.092; with SW480 [2], 1.07 ± 0.05. Besides, the “TCF/Wnt firefly luciferase reporter signal” value in the experiment on DLD1 [3] stood at 0.919 ± 0.013; in the experiment on SW480 [4], 0.962 ± 0.021.
Consider `COC(=O)C[C@H]1C(C)(C)[C@@H](O)[C@@H]2CC3=C4CC(O)O[C@@H](c5ccoc5)[C@]4(C)CCC3[C@@]1(C)C2=O` (stereo partly drawn) [3,16-DIDEOXYMEXICANOLIDE-3beta-DIOL], for which the cell viability came out at 1.1 ± 0.085 in the experiment on DLD1 [1], 1.04 ± 0.042 in the experiment on HCT116 and 1.035 ± 0.0071 in the experiment with SW480 [2]. For the same compound, the “TCF/Wnt firefly luciferase reporter signal” value in the experiment with DLD1 [3] worked out at 1.02 ± 0.15; in the experiment on SW480 [4] it was 0.896 ± 0.076.
For `CN1Cc2c(N)cccc2C(c2ccccc2)C1` (stereo not given), the cell viability with DLD1 [1] turned out to be 1.05 ± 0.014; with HCT116, 1.15 ± 0.021; in the experiment with SW480 [2], 1.03 ± 0.05. Besides, the “TCF/Wnt firefly luciferase reporter signal” value with DLD1 [3] turned out to be 1.02 ± 0.14; with SW480 [4], 1.04 ± 0.014.
Turning to `COc1cc(C(=O)NCc2ccc(OCCN(C)C)cc2)cc(OC)c1OC`, the cell viability with DLD1 [1] turned out to be 0.99 ± 0.057; in the experiment with HCT116 it was 1 ± 0.13; with SW480 [2] it was 0.996 ± 0.077. Moreover, the “TCF/Wnt firefly luciferase reporter signal” value with DLD1 [3] stood at 0.871 ± 0.12; with SW480 [4] it was 0.851 ± 0.06.
Turning to `CCCCc1oc2ccccc2c1C(=O)c1cc(I)c(OCCN(CC)CC)c(I)c1`, the cell viability in the experiment with DLD1 [1] stood at 1.02 ± 0.089; with HCT116, 1.02 ± 0.036; in the experiment with SW480 [2], 0.964 ± 0.019. Besides, the figures for the “TCF/Wnt firefly luciferase reporter signal” value in the experiment with DLD1 [3] and in the experiment with SW480 [4] were 1.02 ± 0.029 and 1.04 ± 0.1, respectively.
The corresponding values for `CN1CCN(CC/C=C2/c3ccccc3Sc3ccc(S(=O)(=O)N(C)C)cc32)CC1` are 1.07 ± 0.078, 1.16 ± 0.042, 1.07 ± 0.064, 1.11 ± 0.078 and 0.983 ± 0.17.
The corresponding values for `CN(C)CCOC(C)(c1ccccc1)c1ccccn1` (stereo not given) are 1.1 ± 0.2, 0.947 ± 0.1, 1.04 ± 0.042, 0.999 ± 0.016 and 1.04 ± 0.014.
Regarding `CCC(=O)OCC(=O)[C@@]1(OC(=O)CC)[C@@H](C)C[C@H]2[C@@H]3CCC4=CC(=O)C=C[C@]4(C)[C@@]3(Cl)[C@@H](O)C[C@@]21C`, the cell viability in the experiment with DLD1 [1] was 0.958 ± 0.0057; in the experiment with HCT116, 0.982 ± 0.11; with SW480 [2], 1.01. The “TCF/Wnt firefly luciferase reporter signal” value in the experiment on DLD1 [3] was 0.94 ± 0.044; with SW480 [4], 0.941 ± 0.018.
Regarding `NS(=O)(=O)c1cc2c(cc1Cl)NC(C(Cl)Cl)NS2(=O)=O` (stereo not given), the cell viability in the experiment with DLD1 [1] amounted to 0.977 ± 0.047; with HCT116, 1.06 ± 0.078; in the experiment with SW480 [2], 0.973 ± 0.0028. In addition, the “TCF/Wnt firefly luciferase reporter signal” value is 1.11 ± 0.29 with DLD1 [3] and 0.991 ± 0.013 with SW480 [4].
As to `COc1cc2ccc(=O)oc2c(O)c1O`, the figures for the cell viability in the experiment with DLD1 [1], with HCT116 and in the experiment on SW480 [2] were 0.945 ± 0.077, 0.908 ± 0.061 and 0.966 ± 0.062, respectively. For the same compound, the results for the “TCF/Wnt firefly luciferase reporter signal” value with DLD1 [3] and in the experiment on SW480 [4] were 1.04 ± 0.042 and 0.9995 ± 0.00071, respectively.
Consider `COc1cc2c(cc1OC)C(=O)C(CC1CCN(Cc3ccccc3)CC1)C2` (stereo not given), for which the cell viability in the experiment on DLD1 [1] was determined as 1.05 ± 0.014; in the experiment with HCT116, 1.06 ± 0.042; with SW480 [2] it was 1.06. Besides, the “TCF/Wnt firefly luciferase reporter signal” value in the experiment on DLD1 [3] stood at 1.12 ± 0.14; in the experiment with SW480 [4], 1.06 ± 0.05.
`O=C1OCCN1/N=C/c1ccc([N+](=O)[O-])o1`: the cell viability was found to be 0.984 ± 0.023 with DLD1 [1], 1.05 ± 0.028 in the experiment with HCT116 and 0.999 ± 0.0014 in the experiment on SW480 [2]. In addition, the “TCF/Wnt firefly luciferase reporter signal” value in the experiment with DLD1 [3] amounted to 1.1 ± 0.078; in the experiment on SW480 [4] it was 1.05 ± 0.078.
As to `NNCCc1ccccc1`, the cell viability is 0.995 ± 0.11 with DLD1 [1], 0.943 ± 0.069 in the experiment with HCT116 and 0.98 ± 0.042 with SW480 [2]. Also, the entries for the “TCF/Wnt firefly luciferase reporter signal” value in the experiment with DLD1 [3] and with SW480 [4] were 1.26 ± 0.2 and 1.22 ± 0.014, respectively.
The matching figures for `CC(=O)O[C@@](C)(CCC=C(C)C)C1CC=C(C)CC1` (stereo not given in full): 0.974 ± 0.066, 1.02 ± 0.021, 0.993 ± 0.067, 0.9845 ± 0.0021 and 1.08 ± 0.028.

The record behind these values is the supplement of paper PMC6522484.
